Hit rate of the full screen: of about 5,500 compounds, about 2,000 (36%) were called active. Inconclusive results (about 18%) are left out. Rule as the data show it: active = normalized growth mostly below about 0.91 (no sharp cut-off); inconclusive = no clear call, values can overlap the other calls; inactive = mostly above about 0.92. Some of the results follow.
Test: chemical genetic growth profiling, strain panel (AID 1159580);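 also: tested at 20 µM; growth read once vehicle control cultures reached saturation at 30 °C; 1 = growth at the plate median or of vehicle wells; lower values mean less growth of the strain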
Conditions: growth OD
[1] = S. cerevisiae deletion strains, locus YBR021W, strain FUR4, active compounds read low
[2] = S. cerevisiae deletion strains, locus YBR229C, strain ROT2, active compounds read low
[3] = S. cerevisiae deletion strains, locus YCL029C, strain bik1, active compounds read low
[4] = S. cerevisiae deletion strains, locus YDL035C, strain GPR1, active compounds read low
[5] = S. cerevisiae deletion strains, locus YDL074C, strain BRE1, active compounds read low
[6] = S. cerevisiae deletion strains, locus YDL101C, strain DUN1, active compounds read low
[7] = S. cerevisiae deletion strains, locus YDL134C, strain PPH21, active compounds read low
[8] = S. cerevisiae deletion strains, locus YDL185W, strain tfp1, active compounds read low
[9] = S. cerevisiae deletion strains, locus YDL192W, strain arf1, active compounds read low
[10] = S. cerevisiae deletion strains, locus YDR101C, strain arx1, active compounds read low
[11] = S. cerevisiae deletion strains, locus YDR162C, strain NBP2, active compounds read low
[12] = S. cerevisiae deletion strains, locus YDR318W, strain mcm21, active compounds read low
[13] = S. cerevisiae deletion strains, locus YDR388W, active compounds read low
[14] = S. cerevisiae deletion strains, locus YDR502C, strain sam2, active compounds read low
[15] = S. cerevisiae deletion strains, locus YEL061C, strain CIN8, active compounds read low
[16] = S. cerevisiae deletion strains, locus YER110C, active compounds read low
[17] = S. cerevisiae deletion strains, locus YER155C, strain BEM2, active compounds read low
[18] = S. cerevisiae deletion strains, locus YER167W, strain BCK2, active compounds read low
[19] = S. cerevisiae deletion strains, locus YGL078C, strain dbp3, active compounds read low
[20] = S. cerevisiae deletion strains, locus YGL086W, strain mad1, active compounds read low
[21] = S. cerevisiae deletion strains, locus YGL248W, strain PDE1, active compounds read low
[22] = S. cerevisiae deletion strains, locus YGR078C, strain PAC10, active compounds read low
[23] = S. cerevisiae deletion strains, locus YGR135W, strain pre9, active compounds read low
[24] = S. cerevisiae deletion strains, locus YGR252W, strain gcn5, active compounds read low
[25] = S. cerevisiae deletion strains, locus YHR030C, strain SLT2, active compounds read low
[26] = S. cerevisiae deletion strains, locus YHR079C, strain IRE1 (second series), active compounds read low
[27] = S. cerevisiae deletion strains, locus YHR094C, strain hxt1, active compounds read low
[28] = S. cerevisiae deletion strains, locus YHR129C, strain ARP1, active compounds read low
[29] = S. cerevisiae deletion strains, locus YHR200W, strain rpn10, active compounds read low
[30] = S. cerevisiae deletion strains, locus YIL066C, strain RNR3, active compounds read low
[31] = S. cerevisiae deletion strains, locus YIL073C, strain SPO22, active compounds read low
[32] = S. cerevisiae deletion strains, locus YIL125W, strain kgd1, active compounds read low
[33] = S. cerevisiae deletion strains, locus YIR030C, strain dcg1, active compounds read low
[34] = S. cerevisiae deletion strains, locus YJL095W, strain BCK1, active compounds read low
[35] = S. cerevisiae deletion strains, locus YJL134W, strain LCB3, active compounds read low
[36] = S. cerevisiae deletion strains, locus YJL168C, strain set2, active compounds read low
[37] = S. cerevisiae deletion strains, locus YJL187C, strain SWE1 (second series), active compounds read low
[38] = S. cerevisiae deletion strains, locus YKL009W, strain mrt4, active compounds read low
[39] = S. cerevisiae deletion strains, locus YKL068W, active compounds read low
[40] = S. cerevisiae deletion strains, locus YKL085W, strain MDH1 (second series), active compounds read low
[41] = S. cerevisiae deletion strains, locus YKL085W, strain MDH1, active compounds read low
[42] = S. cerevisiae deletion strains, locus YKL190W, strain CNB1, active compounds read low
[43] = S. cerevisiae deletion strains, locus YKR001C, strain vps1, active compounds read low
[44] = S. cerevisiae deletion strains, locus YLR039C, strain RIC1, active compounds read low
[45] = S. cerevisiae deletion strains, locus YLR058C, strain SHM2, active compounds read low
[46] = S. cerevisiae deletion strains, locus YLR102C, strain apc9, active compounds read low
[47] = S. cerevisiae deletion strains, locus YLR268W, strain sec22, active compounds read low
[48] = S. cerevisiae deletion strains, locus YLR342W, strain FKS1 (second series), active compounds read low
[49] = S. cerevisiae deletion strains, locus YLR371W, strain rom2, active compounds read low
[50] = S. cerevisiae deletion strains, locus YLR418C, strain cdc73, active compounds read low
[51] = S. cerevisiae deletion strains, locus YML016C, strain PPZ1, active compounds read low
[52] = S. cerevisiae deletion strains, locus YML032C, strain rad52, active compounds read low
[53] = S. cerevisiae deletion strains, locus YML124C, strain tub3, active compounds read low
[54] = S. cerevisiae deletion strains, locus YMR078C, strain ctf18, active compounds read low
[55] = S. cerevisiae deletion strains, locus YMR223W, strain ubp8, active compounds read low
[56] = S. cerevisiae deletion strains, locus YMR263W, strain SAP30, active compounds read low
[57] = S. cerevisiae deletion strains, locus YMR307W, strain GAS1, active compounds read low
[58] = S. cerevisiae deletion strains, locus YNL067W, strain RPL9B, active compounds read low
[59] = S. cerevisiae deletion strains, locus YNL233W, strain BNI4, active compounds read low
[60] = S. cerevisiae deletion strains, locus YNL250W, strain rad50, active compounds read low
[61] = S. cerevisiae deletion strains, locus YNL271C, strain bni1, active compounds read low
[62] = S. cerevisiae deletion strains, locus YNL298W, strain CLA4, active compounds read low
[63] = S. cerevisiae deletion strains, locus YNL307C, strain MCK1, active compounds read low
[64] = S. cerevisiae deletion strains, locus YNR052C, strain pop2, active compounds read low
[65] = S. cerevisiae deletion strains, locus YOL006C, strain TOP1, active compounds read low
[66] = S. cerevisiae deletion strains, locus YOL012C, strain htz1
[67] = S. cerevisiae deletion strains, locus YOL147C, strain pex11, active compounds read low
[68] = S. cerevisiae deletion strains, locus YOR061W, strain CKA2, active compounds read low
[69] = S. cerevisiae deletion strains, locus YOR069W, strain VPS5, active compounds read low
[70] = S. cerevisiae deletion strains, locus YOR136W, strain idh2, active compounds read low
[71] = S. cerevisiae deletion strains, locus YOR144C, strain elg1, active compounds read low
[72] = S. cerevisiae deletion strains, locus YOR184W, strain ser1, active compounds read low
[73] = S. cerevisiae deletion strains, locus YOR316C, strain cot1, active compounds read low
[74] = S. cerevisiae deletion strains, locus YPL241C, strain CIN2, active compounds read low
[75] = S. cerevisiae deletion strains, locus YPR119W, strain clb2, active compounds read low
[76] = S. cerevisiae deletion strains, locus YPR141C, strain kar3, active compounds read low
[77] = S. cerevisiae deletion strains, locus YPR163C, strain tif3, active compounds read low
[78] = S. cerevisiae deletion strains, locus YPR167C, strain met16, active compounds read low
[79] = S. cerevisiae deletion strains, strain wtn01, active compounds read low
[80] = S. cerevisiae strains, strain wild type, active compounds read low

Measured: normalized growth

COc1c(C2COc3cc4c(cc3C2=O)CC(O)C(C)(C)O4)ccc2c1CCC(C)(C)O2 (configuration not stated)
inactive: [1] 0.992 | [2] 1.01 | [3] 1.01 | [4] 1.02 | [5] 1.05 | [6] 1.02 | [7] 1.05 | [8] 1.05 | [9] 1.01 | [10] 0.982 | [11] 1.02 | [12] 1.01 | [13] 1.03 | [14] 1.04 | [15] 1.01 | [16] 1.02 | [17] 1.02 | [18] 1.01 | [19] 1.02 | [20] 1.01 | [21] 1.06 | [22] 1.02 | [23] 1.07 | [24] 1.04 | [25] 1.01 | [26] 1.02 | [27] 1 | [28] 1.02 | [29] 1.03 | [30] 1.04 | [31] 1.08 | [32] 1.01 | [33] 1.03 | [34] 1.05 | [35] 0.995 | [36] 1.03 | [37] 1.04 | S. cerevisiae deletion strains, locus YJR043C, strain POL32, active compounds read low 1.01 | [38] 1.01 | [39] 1.01 | [40] 1.01 | [41] 1.01 | [42] 1.01 | [43] 1.04 | [44] 1.11 | [45] 1.02 | [46] 1.01 | [47] 0.997 | [48] 1.04 | [49] 1.03 | [50] 1.08 | [51] 1 | [52] 1.01 | [53] 1 | [54] 1.02 | [55] 1.02 | [56] 1 | [57] 1.13 | [58] 1.01 | S. cerevisiae deletion strains, locus YNL153C, strain GIM3, active compounds read low 1.06 | [59] 1.04 | [60] 1.05 | [61] 1.01 | [62] 1.02 | [63] 1.01 | [64] 1.03 | [65] 1.06 | [66] 0.808 | [67] 1 | [68] 1.01 | [69] 1.01 | [70] 1.02 | [71] 1.01 | [72] 0.971 | [73] 1.01 | [74] 0.99 | [75] 1.02 | [76] 1.01 | [77] 1.03 | [78] 1.04 | [79] 1 | [80] 1.03

COc1c(C(=O)O)ccc2c1CCC(C)(C)O2
active: S. cerevisiae deletion strains, locus YGR229C, strain SMI1, active compounds read low 1.2 [resistant] | [39] 0.922
inactive: [1] 1.03 | [2] 1.02 | [3] 1.01 | [4] 1.09 | [5] 1.13 | [6] 1.02 | [7] 1.07 | [8] 0.976 | [9] 1.03 | [10] 0.999 | S. cerevisiae deletion strains, locus YDR150W, strain NUM1, active compounds read low 1.04 | [11] 1.05 | [12] 0.987 | [13] 0.987 | [14] 0.981 | [15] 1.03 | [16] 0.997 | [17] 0.984 | [18] 1.01 | [19] 0.964 | [20] 1 | [21] 1.06 | [22] 1.06 | [23] 0.994 | [24] 1.06 | [25] 1.02 | [26] 0.982 | [27] 0.987 | [28] 1.02 | [29] 1 | [30] 1.04 | [31] 1.12 | [32] 0.957 | [33] 0.982 | [34] 1.1 | [35] 1.01 | [36] 0.988 | [37] 1.03 | [38] 0.995 | [40] 0.955 | [41] 0.955 | [42] 1.02 | [43] 1.04 | [44] 1.19 | [45] 1.04 | [46] 0.986 | S. cerevisiae deletion strains, locus YLR262C, strain YPT6, active compounds read low 1.22 | [47] 0.989 | S. cerevisiae deletion strains, locus YLR330W, strain CHS5, active compounds read low 1.03 | [48] 1.07 | [49] 1.01 | [50] 1.07 | [51] 1.02 | [52] 0.991 | [53] 0.975 | [54] 0.983 | [55] 1 | [56] 1.01 | [57] 1.03 | [58] 0.992 | [59] 1.08 | [60] 0.956 | [61] 0.995 | [62] 0.993 | [63] 0.989 | S. cerevisiae deletion strains, locus YNL322C, strain KRE1, active compounds read low 1.02 | [64] 0.981 | [65] 1.43 | [66] 0.918 | [67] 0.98 | [68] 1.02 | [69] 1.01 | [70] 0.993 | [71] 0.981 | [72] 1.04 | [73] 0.977 | [74] 1.02 | [75] 0.983 | [76] 0.942 | [77] 0.986 | [78] 0.98 | [79] 1.01 | [80] 1.06

From PubChem BioAssay AID1159580 (chemical genetic matrix, 2015)
